{"source": "PubChem BioAssay (EPA / NIEHS)", "note": "Results filed as inconclusive are left out. More than one record can exist for a structure, and the calls need not agree. The source made the active and inactive calls. Rule for the calls: active = hit-call score of the fitted dose curve at least 0.9, where 1 is the maximum; inconclusive = response in the unintended direction; inactive = score below 0.9.", "data": [{"biological_target": "human Vitamin D Receptor (VDR), VDR (gene 7421) (UniProt P11473)", "sequence (P11473 whole entry, looked up)": "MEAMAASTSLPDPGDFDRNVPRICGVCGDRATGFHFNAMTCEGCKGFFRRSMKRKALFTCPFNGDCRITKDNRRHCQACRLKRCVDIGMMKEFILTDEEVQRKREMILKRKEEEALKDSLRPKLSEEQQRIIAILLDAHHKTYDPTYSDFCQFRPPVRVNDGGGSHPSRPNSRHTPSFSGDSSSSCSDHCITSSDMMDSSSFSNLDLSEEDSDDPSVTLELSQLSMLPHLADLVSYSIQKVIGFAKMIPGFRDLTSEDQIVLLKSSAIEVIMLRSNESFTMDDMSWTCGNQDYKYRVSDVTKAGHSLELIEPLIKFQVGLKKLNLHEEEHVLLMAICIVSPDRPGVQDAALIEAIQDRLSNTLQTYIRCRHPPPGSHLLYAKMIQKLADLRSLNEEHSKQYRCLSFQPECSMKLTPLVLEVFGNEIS", "assay": "ATG_VDR_TRANS: Attagene TRANS-FACTORIAL HepG2 Assay for human Vitamin D Receptor (VDR) (AID 2283022)", "method": "ATG_TRANS is a cell-based, multiplexed-readout assay that uses HepG2, a human liver cell line, with measurements taken at 24 hours after chemical dosing in a 24-well plate.ATG_VDR_TRANS is one of 30 assay component(s) measured or calculated from the ATG_TRANS assay. It is designed to make measurements of mRNA induction, a form of inducible reporter, as detected with fluorescence intensity signals by Reverse transcription polymerase chain reaction (RT-PCR) and Capillary electrophoresis technology.Data from the assay component ATG_VDR_TRANS was analyzed into 1 assay endpoint. This assay endpoint, ATG_VDR_TRANS, was analyzed in the positive analysis fitting direction relative to DMSO as the negative control and baseline of activity. Using a type of inducible reporter, measures of mRNA for gain-of-signal activity can be used to understand the reporter gene at the transcription factor-level as they relate to the gene VDR. Furthermore, this assay endpoint can be referred to as a primary readout, because this assay has produced multiple assay endpoints where this one serves a reporter gene function. To generalize the intended target to other relatable targets, this assay endpoint is annotated to the nuclear receptor intended target family, where the subfamily is non-steroidal.\nHuman liver HepG2 cells are transiently transfected with multiple reporter transcription units (MRTUs) in 6-well plates using FuGene 6 reagent (Roche; 3 ml FuGene/1 mg DNA). The MRTU constructs are regulated by a cis-regulating element (promoter). […] A major difference between the CIS and TRANS system is that in CIS activities of endogenous TFs are measured, whereas the TRANS assay evaluates changes in activities of exogenous, chimeric NR-Gal4 proteins. […] At the end of 24 hour incubation, total RNA was isolated using TriZol reagent (Invitrogen). The isolated RNA is then reverse-transcribed using oligo(dT) primer and Mo-MLV reverse transcriptase (Invitrogen) with DNAse I (Ambion) treatment for 30 min. The one-tenth of the produced cDNA was amplified by PCR using Taq DNA polymerase (Invitrogen) and two reporter sequence-specific primers. The PCR products were fluorescently labeled by primer extension with 6-arboxyfluorescein (6-FAM) 5'-labeled reporter sequence-specific primer (2 min at 95 C, 20 s at 68 C and 10 min at 72 C) and these products were digested with 5U of HpaI (New England Biolabs) for 2h at 37 C. The fragments were purified using Qiaquick PCR columns (Qiagen), analyzed on an ABI 3130xL genetic analyzer (Applied Biosystems) with peak positions identified by using a set of X-rhodamine (ROX)-labeled MapMarker1000 molecular weight standards (BioVentures). The raw capillary electrophoresis data was processed using Attagraph software (Attagene).", "values": [{"smiles": "CC#Cc1cc(C)nc(Nc2ccccc2)n1", "outcome": "inactive"}, {"smiles": "Cc1cc(-c2ccc(N)c(C)c2)ccc1N", "outcome": "inactive"}, {"smiles": "CO/C=C(/C(=O)OC)c1ccccc1COc1cccc(C(F)(F)F)n1", "outcome": "inactive"}, {"smiles": "C=CC(=O)NCNC(=O)C=C", "outcome": "inactive"}, {"smiles": "Oc1c(Cl)c(Cl)c(Cl)c(Cl)c1Cl", "outcome": "inactive", "AC50": "9.71 µM (active)"}, {"smiles": "O=C(N[C@H]1CN2CCC1CC2)c1cc2ccoc2cn1", "outcome": "inactive"}, {"smiles": "CCC(C)(CC)c1cc(NC(=O)c2c(OC)cccc2OC)on1", "outcome": "inactive"}, {"smiles": "CCSC(=O)N(CC)C1CCCCC1", "outcome": "inactive"}, {"smiles": "CC(c1ccc(O)cc1)(c1ccc(O)cc1)c1ccc(O)cc1", "AC50": "17.7 µM (active)"}, {"smiles": "C=CC(N)=O", "outcome": "inactive"}, {"smiles": "COc1ccc(O)c(C(C)(C)C)c1", "outcome": "inactive"}, {"smiles": "C1CC2OC2CC1C1CO1", "note": "(stereo not given)", "outcome": "inactive"}, {"smiles": "Oc1ccc(C(c2ccc(O)cc2)(C(F)(F)F)C(F)(F)F)cc1", "outcome": "inactive"}, {"smiles": "ClC(Cl)=C(c1ccc(Cl)cc1)c1ccc(Cl)cc1", "outcome": "inactive"}, {"smiles": "Cc1ccccc1CO[C@@H]1C[C@@]2(C(C)C)CC[C@]1(C)O2", "outcome": "inactive"}, {"smiles": "CCC(=O)O[C@H]1CC[C@H]2[C@@H]3CCC4=CC(=O)CC[C@]4(C)[C@H]3CC[C@]12C", "outcome": "inactive"}, {"smiles": "Nc1ccc(-c2ccc(N)cc2)cc1", "outcome": "inactive"}, {"smiles": "COS(=O)(=O)OC", "outcome": "inactive"}, {"smiles": "O=S(=O)(O)C(F)(F)C(F)(F)C(F)(F)C(F)(F)C(F)(F)C(F)(F)F", "outcome": "inactive"}, {"smiles": "CCOP(=S)(OCC)SCSC(C)(C)C", "outcome": "inactive"}, {"smiles": "CCCCCCCCCc1ccc(O)cc1", "outcome": "inactive"}, {"smiles": "Clc1ccc(Cl)cc1", "outcome": "inactive"}, {"smiles": "CC(C)(O)C(=O)Nc1ccc([N+](=O)[O-])c(C(F)(F)F)c1", "outcome": "inactive"}, {"smiles": "Cc1cc2c3c(c1)C(c1ccccc1)=N[C@@H](NC(=O)c1ccncc1)C(=O)N3CC2", "outcome": "inactive"}, {"smiles": "ClC1=C(Cl)[C@]2(Cl)[C@@H]3[C@@H](Cl)[C@H]4O[C@H]4[C@@H]3C1(Cl)C2(Cl)Cl", "outcome": "inactive"}, {"smiles": "CN(C)CCO", "outcome": "inactive"}, {"smiles": "C[C@]12CCC(=O)C=C1CC[C@@H]1[C@@H]2CC[C@@]2(C)[C@H]1CC[C@]2(C)O", "outcome": "inactive"}, {"smiles": "c1cc2ccc3cccc4ccc(c1)c2c34", "outcome": "inactive"}, {"smiles": "ClC1=C(Cl)[C@]2(Cl)[C@@H]3[C@H]4C[C@H]([C@@H]5O[C@H]45)[C@@H]3[C@@]1(Cl)C2(Cl)Cl", "outcome": "inactive"}, {"smiles": "ClC1=C(Cl)[C@]2(Cl)[C@@H]3[C@@H]4C[C@@H]([C@H]5O[C@@H]45)[C@@H]3[C@@]1(Cl)C2(Cl)Cl", "outcome": "inactive"}, {"smiles": "CC(C)(c1ccccc1)c1ccc(O)cc1", "outcome": "inactive"}, {"smiles": "Cc1ccccc1O", "outcome": "inactive"}, {"smiles": "Cc1ccccc1[N+](=O)[O-]", "outcome": "inactive"}, {"smiles": "O=S(=O)(O)C(F)(F)C(F)(F)C(F)(F)C(F)(F)F", "outcome": "inactive"}, {"smiles": "Cc1cc(O)ccc1Cl", "outcome": "inactive"}, {"smiles": "CCNc1nc(NC(C)C)nc(SC)n1", "outcome": "inactive"}, {"smiles": "Cc1cccc([N+](=O)[O-])c1", "outcome": "inactive"}, {"smiles": "Sc1ccccc1", "outcome": "inactive"}, {"smiles": "Clc1ccc(C(c2ccccc2Cl)C(Cl)(Cl)Cl)cc1", "note": "(stereo not given)", "outcome": "inactive"}]}]}
